This passage reports Inhibition results from ChEMBL document CHEMBL4513146, “CO-ADD screening of Karazin Kharkiv National University (Ukraine) compounds”.

One assay relates to Staphylococcus aureus. The conditions noted are these: Concentration 32 ug.mL-1;; ASSAY_TEST Inhibition of Bacterial Growth; detection method Absorption (OD600); MEDIA CAMHB; plate type 384well; NBS; CORNING #3640; time 18 hr.
The next assay concerns Escherichia coli. The following applies: Concentration 32 ug.mL-1;; ASSAY_TEST Inhibition of Bacterial Growth; detection method Absorption (OD600); MEDIA CAMHB; plate type 384well; NBS; CORNING #3640; time 18 hr.

Potency and affinity values are given separately.

Consider `Cc1oc(-c2ccc(OC(C)C)cc2)nc1CSc1nc2ccccc2n2c(C(C)C)nnc12`, for which the Inhibition in the assay on Staphylococcus aureus is given as -4.43%; in the assay on Escherichia coli, -16.17%.

In the case of `O=S(=O)(c1ccc2nncn2c1)N(Cc1ccc(F)cc1)c1ccc(F)c(F)c1`, the figures for the Inhibition in the assay with Staphylococcus aureus and with Escherichia coli were -11.56% and -13.53%, respectively.

On to `Cc1cccc(NC(=O)Cn2nc3c(SCc4ccc(Cl)cc4)nccn3c2=O)c1C`, for which the Inhibition is given as 13.84% in the assay with Staphylococcus aureus and -3.65% in the assay on Escherichia coli.

Turning to `Cc1cc2nn(CC(=O)NCc3ccccc3)c(=O)n2c(-c2ccc(C(F)(F)F)cc2)n1`, the Inhibition in the assay with Staphylococcus aureus is recorded as 13.36%; in the assay with Escherichia coli it was -8.01%.

In the case of `Cc1cccc(C)c1NC(=O)CSc1nc2ccccc2n2c(C)nnc12`, the results for the Inhibition in the assay on Staphylococcus aureus and in the assay on Escherichia coli were 11.69% and -4.17%, respectively.

For `CCOc1ccc(-n2ccn3c(SCC(=O)c4ccc(OC)cc4)nnc3c2=O)cc1`, the Inhibition with Staphylococcus aureus was 15.17%; in the assay with Escherichia coli it was -3.52%.

Consider `Cc1cc2nn(CC(=O)Nc3cc(F)ccc3C)c(=O)n2c(Nc2ccc(C)c(F)c2)n1`, for which the Inhibition was 2.63% in the assay with Staphylococcus aureus and -8.01% in the assay on Escherichia coli.

For `O=C(Cn1nc2c(Oc3ccccc3)nccn2c1=O)Nc1ccc2c(c1)OCCO2`, the Inhibition in the assay with Staphylococcus aureus was determined as 7.17%; in the assay with Escherichia coli it was 2.24%.

For `O=c1c2nn(Cc3cccc(Cl)c3)c(=O)n2ccn1-c1ccccc1`, the values for the Inhibition in the assay with Staphylococcus aureus and in the assay with Escherichia coli were 0.94% and -5.32%, respectively.

Consider `CCOc1ccccc1NC(=O)Cn1c(=O)c2nnc(C(C)C)n2c2ccccc21`, for which the Inhibition in the assay on Staphylococcus aureus came to 15.38%; with Escherichia coli, 5%.

For the molecule `Cc1ccc(NC(=O)CSc2nc3ccccc3n3c(C(C)C)nnc23)c(Cl)c1`, the Inhibition with Staphylococcus aureus is recorded as -3.19%; in the assay with Escherichia coli, -0.25%.

`CCOc1ccc(-n2ccn3c(SCC(N)=O)nnc3c2=O)cc1`: the values for the Inhibition with Staphylococcus aureus and with Escherichia coli were 8.32% and 3.76%, respectively.

As for `CCOc1ccc(N(Cc2cccc(F)c2)S(=O)(=O)c2ccc3nncn3c2)cc1`, the values for the Inhibition with Staphylococcus aureus and in the assay with Escherichia coli were 8.4% and -7.52%, respectively.

Consider `Cc1ccc(C)c(NC(=O)Cn2nc3cc(C)nc(Nc4ccc(F)cc4)n3c2=O)c1`, for which the results for the Inhibition with Staphylococcus aureus and in the assay with Escherichia coli were -0.57% and -5.84%, respectively.

As to `COc1ccc(Cl)cc1NC(=O)CSc1nc2ccccc2n2c(C(C)C)nnc12`, the Inhibition is listed as -6.36% with Staphylococcus aureus and -1.47% with Escherichia coli.

In the case of `CCc1ccccc1Sc1nccn2c(=O)n(CC(=O)Nc3ccc(C)cc3)nc12`, the Inhibition in the assay on Staphylococcus aureus is 2.48%; in the assay with Escherichia coli it was -9.52%.

Turning to `O=C(CSc1nnc2c3cc(-c4ccc(F)cc4)nn3ccn12)Nc1ccccc1C(F)(F)F`, the Inhibition is recorded as -6.75% in the assay with Staphylococcus aureus and -13.58% in the assay on Escherichia coli.

For the molecule `CC(C)n1c(=O)c2ccc(C(=O)NC3CCCC3)cc2n2c(=O)n(Cc3cccc(C(F)(F)F)c3)nc12`, the values for the Inhibition with Staphylococcus aureus and in the assay with Escherichia coli were 8.2% and 0.25%, respectively.

As for `COc1ccccc1CNC(=O)Cn1nc2c(N3CCSCC3)nccn2c1=O`, the Inhibition in the assay with Staphylococcus aureus is 5.62%; in the assay on Escherichia coli it was -5.9%.

On to `COc1cccc(C(=O)CSc2nnc3c(=O)n(-c4ccc(F)cc4)ccn23)c1`, for which the Inhibition with Staphylococcus aureus is recorded as 4.06%; in the assay on Escherichia coli, 2.2%.

Take `CCc1nnc2ccc(S(=O)(=O)N(Cc3ccc(OC)cc3)c3cccc(F)c3)cn12`: the Inhibition was -1.45% in the assay with Staphylococcus aureus and -12.26% in the assay with Escherichia coli.

Turning to `Cc1cccc(NC(=O)CSc2nnc3ccc(C(=O)Nc4cccc(F)c4)cn23)c1C`, the results for the Inhibition in the assay on Staphylococcus aureus and in the assay on Escherichia coli were 10.8% and -1.92%, respectively.

With `CCOc1ccccc1NC(=O)Cn1nc2c(Oc3cccc(OC)c3)nccn2c1=O`, the Inhibition is on record as 11.72% with Staphylococcus aureus and -4.66% in the assay with Escherichia coli.

Take `O=C(Cn1nc2c3sc(N4CCCC4)nc3ncn2c1=O)Nc1ccccc1Br`: the results for the Inhibition in the assay on Staphylococcus aureus and with Escherichia coli were 3.7% and -11.75%, respectively.

As for `COC(=O)c1ccccc1NC(=O)Cn1nc2c(Oc3cccc(OC)c3)nccn2c1=O`, the Inhibition in the assay on Staphylococcus aureus was -4.11%; in the assay on Escherichia coli, -21.29%.

Regarding `O=S(=O)(c1ccc2nncn2c1)N(Cc1cc(F)cc(F)c1)c1ccc(F)cc1`, the Inhibition in the assay with Staphylococcus aureus was 2.59%; with Escherichia coli, -3.43%.

Take `COc1cc(NC(=O)Cn2nc3ccc(SCc4ccc(Cl)cc4)nn3c2=O)cc(OC)c1`: the Inhibition in the assay with Staphylococcus aureus was -3.52%; in the assay on Escherichia coli it was -10.62%.

`COc1cc(OC)c(NC(=O)Cn2nc3c(Oc4ccc(C)cc4)nccn3c2=O)cc1Cl`: the Inhibition with Staphylococcus aureus was 4.71%; in the assay on Escherichia coli, -4.58%.

With `CC(C)c1ccc(NC(=O)Cn2nc3c(Sc4ccccc4)nccn3c2=O)cc1`, the values for the Inhibition in the assay on Staphylococcus aureus and in the assay on Escherichia coli were -14.37% and -14.79%, respectively.

With `CCOc1ccc(-c2nc(CSc3nc4ccccc4n4c(C)nnc34)c(C)o2)cc1`, the Inhibition in the assay with Staphylococcus aureus is reported as 7.53%; with Escherichia coli, 1.84%.

On to `COc1ccc(NC(=O)Cn2c(=O)c3nnc(C)n3c3ccccc32)cc1Cl`, for which the Inhibition came out at 14.24% in the assay on Staphylococcus aureus and 3.26% with Escherichia coli.

`COc1cccc(-n2ccn3c(SCc4cc(C)ccc4C)nnc3c2=O)c1`: the Inhibition was 11.56% in the assay with Staphylococcus aureus and -0.49% in the assay with Escherichia coli.

For the molecule `COc1cc(OC)c(NC(=O)Cn2nc3c(Oc4cccc(C)c4C)nccn3c2=O)cc1Cl`, the Inhibition in the assay with Staphylococcus aureus is 1.15%; in the assay on Escherichia coli, -3.57%.

As usually defined, the Inhibition is the drop in the measured response relative to a control, in per cent.
